# From PubChem BioAssay
# The sample as a whole holds a higher share of hits than the screen did.
# FAK blocker – FAK (human) kinase inhibition. Q05397. biochemical FAK kinase activity assay. inhibition, %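 (tested at 7 µM)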. hit rate 0.84% among 97,000. AID 727; in the data active means inhibition above about 19%;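 further: 0% = DMSO and 100% = reference compound high control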
# CD11b adhes inh – CD11b/CD18-fibrinogen binding inhibition | K562 CD11b/CD18 adhesion to fibrinogen, ATPlite luminescence; Mn2+ added to activate the integrin | inhibition, % at 10 µM | hit rate 0.54% among 93,000;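 active means primary inhibition of 50% or more at 10 µM, then 40% or more on retest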
# D1 mod – allosterically modulates the human D1 dopamine receptor. P21728. HEK293 D1, CRE-luciferase, dopamine EC30 potentiation; actives deviate in either direction. B-score at 10 µM. hit rate 5.9% among 58,000. AID 641;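 active means luminescence count or its row- and column-corrected plate score outside the 99.7% band of the plate's sample wells, on either side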
# Pyk2 oligo antag – blocks oligomerization of human Pyk2 in cells | z-score (the deposit names both 25 µM and 10 µM) | hit rate 0.83% among 99,000 | Q14289 | AID 1347419 | Q293 cells, Pyk2 FERM NanoBiT luminescence; active compounds read low;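 active means Z-score of -3 or lower, scaled per plate to the spread of control and sample wells; inactive means z-score above -3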;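 further: negative z-score means lost luminescence so less FERM oligomerization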
# hDAT+cocaine – changed human dopamine transporter uptake under cocaine IC80. LLC-PK1 hDAT cells, [14C]-dopamine uptake with cocaine IC80; actives deviate in either direction. hit rate 1.3% among 110,000. B-score at 10 µM. Q01959;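 active means Z score or B-score, a plate-position-corrected score, falls beyond the plate's 99.7% confidence bounds, in either direction; inactive means both scores lie inside the 99.7% bounds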;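 further: scored against the spread of the other compound wells on the same plate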
# Mac1 fbg enh – enhancers of human CD11b/CD18 binding to fibrinogen | P05107+P11215 | K562 CD11b/CD18 adhesion to fibrinogen, ATPlite luminescence | activation, % at 10 µM | hit rate 0.07% among 93,000;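 active means 10 µM primary screen giving 50% or more activity, confirmed by 40% or more on retest at that dose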
# Numbers without * were called inactive; . = not tested or not shown; ! = a repeat was not active.
SMILES,FAK blocker,CD11b adhes inh,D1 mod,Pyk2 oligo antag,hDAT+cocaine,Mac1 fbg enh
CCOC(=O)C1=C(Nc2ccc(Br)cc2)CC(C)(O)C(C(=O)OCC)C1c1ccccc1 (configuration not stated),2.8,-6.5,.,-0.65,-0.0466,-4.4
COc1ccc(-c2nnn(CC(=O)N(Cc3cccs3)C(C)C(=O)NC3CCCC3)n2)cc1OC (configuration not stated),8.9,-10.3,4.03*,0.77,-0.448,-0.8
CC12CCC(=O)N1c1c(sc3nc(N4CCOCC4)c4c(c13)CCCC4)C(=O)N2 (configuration not stated),-0.9,11.0,.,0.19,3.2*,1.3
CCOc1ccccc1N1CCN(Cc2cccc(OC)c2O)CC1,2.0,-16.4,-3.68*,-0.39,0.858,1.5
COc1cc(/C=C(/C(=O)c2cccs2)c2nc3ccccc3[nH]2)cc(OC)c1O,0.7,15.1,.,-0.14,-0.967,-4.6
O=C(NCCc1ccccc1)[C@@H]1CC=C[C@@H]2CCN(Cc3ccc(Cl)c(Cl)c3)C(=O)[C@@H]21,.,.,.,.,3.19*,.
Cc1cccc(NC(=O)CCOc2ccccc2)c1,-0.6,-1.2,.,0.63,-1.91*,-4.7
CC(C)Cc1cc(C(=O)Nc2c(F)cc(F)cc2Br)no1,1.3,-4.3,-0.15,.,6.5*,2.1
C=CCc1ccccc1OCC(O)CN1CCN(c2ccccc2F)CC1 (configuration not stated),3.4,-5.7,-4.6*,0.07,-0.136,-0.3
C=C1CCN([C@@H](Cc2ccccc2)C(=O)NC2CCN(Cc3ccccc3)CC2)S(=O)(=O)c2ccccc21,.,.,.,.,0.538,.
CC1(C)c2[nH]c3ccccc3c2C[C@H]2C(=O)N(Cc3ccccc3)C(=O)N21,.,.,.,.,2.84*,.
O=c1nc(Nc2ccccc2)sc2ccc([N+](=O)[O-])cc12,.,-9.5,.,.,.,58.3
COc1ccc(Cl)cc1N1C(=O)C2CCCN2C1c1sccc1C (configuration not stated),-1.5,0.9,-2.35*,0.96,1.29,1.3
CCC(=O)NCCc1nc2cc(NC(=O)c3ccc(OC)cc3)ccc2n1C,-0.8,-1.0,.,0.2,-0.26,-1.3
CCOC(=O)c1c(NC(=O)c2ccccc2)sc2c(O)c(CN(CC)CC)ccc12,-1.1,9.9,.,-0.88,2.41*,9.8
COc1ccc(CNC(=O)c2cc(-c3ccco3)on2)cc1,-0.8,.,-0.418,0.27,-0.402,.
COc1ccc(S(=O)(=O)N2CCCC(C(=O)NC3CCCCC3)C2)cc1 (configuration not stated),-1.6,-2.9,0.0171,0.78,-0.387,-3.4
Cc1ccc(-c2cc(-c3ccccc3Cl)c(C#N)c(N)n2)o1,-2.3,1.1,-0.178,-1.38,0.105,19.0
CCCC(=O)Nc1ccc2oc(-c3ccc(OC)c(Br)c3)nc2c1,.,3.9,-2.59*,0.74,-0.013,43.1
COc1ccc(-c2nn3c(-c4cccc(C)c4)nnc3s2)cc1OC,-1.9,.,16.7*,-1.95,-0.261,.
COc1ccc(C2C(C(=O)N3CCN(c4ccccn4)CC3)CC(=O)N2c2ccc(OC)cc2)cc1 (configuration not stated),-4.3,.,-3.08*,-0.04,0.0802,.
C=CCNC(=S)NNC(=O)c1cccc(Br)c1,.,5.6,.,.,.,-1.8
O=S(=O)(c1cccs1)N1CN(Cc2ccc(F)cc2)c2nc3ccccc3nc21,3.6,.,.,-1.22,0.817,.
Cc1ccc(SCCc2ccc(C)nc2)cc1,.,-3.7,.,.,.,5.4
CCOC(=O)Cn1c(-c2cccnc2Cl)nc2cc(Cl)c(Cl)cc21,-3.7,-1.9,.,-3.76*,0.0315,-5.5
SMILES,FAK blocker,CD11b adhes inh,D1 mod,Pyk2 oligo antag,hDAT+cocaine,Mac1 fbg enh
COc1ccc(CCNC(=O)CSc2nncn2N)cc1OC,-2.7,-3.4,0.14,0.16,0.0326,0.0
Cn1c(NC(=O)c2cc(-c3ccc4c(c3)OCO4)nc3ccccc23)cc(=O)n(C)c1=O,-1.1,.,1.53,-3.96*,.,.
Cc1cc(C)c2c(n1)sc1c(N3CCOCC3)ncnc12,-1.7,.,2.83*,.,.,.
CCOC(=O)c1nc2sc3c(c2c(=O)[nH]1)CCCC3,4.0,-0.4,0.206,0.08,0.614,1.0
CCc1nc(C)cn1S(=O)(=O)c1cc(C)c(OC)c(C)c1C,0.0,79.9*,.,0.71,-0.133,2.9
Cc1cc(C)cc(NC(=O)Nc2ccc3c(c2)N(C)C(=O)CS3)c1,-0.1,-4.1,.,.,-0.0271,-1.5
COc1ccccc1OCCCCCc1c(C)n[nH]c1C,-2.4,61.9*,-0.936,-0.18,1.17,-7.7
CC(CCN(C)C)OC(=O)c1ccc(C(C)c2ccccc2)o1 (configuration not stated),-3.5,-7.8,-3.22*,0.43,-0.0763,-2.3
CSc1sc(C(=O)NN)c2c1C(O)CCC2 (configuration not stated),.,.,.,.,0.183,.
CCCCCC(=O)NC(NC(=S)NC1CCS(=O)(=O)C1)C(Cl)(Cl)Cl (configuration not stated),0.0,.,.,-0.33,-2.97*,.
Cc1ccc(C2(c3ccc(C)cc3)CC2C(=O)Nc2ccc([N+](=O)[O-])cc2O)cc1 (configuration not stated),-0.3,99.0,.,-3.36*,-1.04,-10.3
COc1ccc(OC)c(N(CC(=O)Nc2cccnc2)S(=O)(=O)c2ccc(OC)c(OC)c2)c1,-0.9,-23.3,.,-0.24,-2.7*!,-0.6
C=CCn1c(SCc2cc(=O)n3ccsc3n2)nc2scc(C3CC3)c2c1=O,.,21.8,9.78*,-0.83,2.31,-8.4
CCCCN(CCCC)S(=O)(=O)c1ccc(NC(=O)Cc2cccs2)cc1,4.3,73.0,.,-3.23*,-0.28,1.5
COc1ccc(O)c(-c2c(-c3ccc(Cl)cc3)n[nH]c2C)c1,3.3,48.3,-0.587,-0.95,3.72*,2.7
COc1ccc(C(=O)/C=C/c2ccc(O)cc2)cc1,.,.,.,.,0.00202,.
CCN(CCCn1c(SCC#N)nc2ccccc2c1=O)c1ccccc1,13.7,1.8,.,-2.43,0.505,-0.4
N#CC(C#N)=c1ccc2c(c1)NC1(CCCCC1)N=2,-5.2,5.4,-0.703,-0.8,0.559,-1.7
Cc1sc2nc(SCC(=O)NCc3ccco3)n(C)c(=O)c2c1C,1.2,-6.6,-2.59*,2.39,-0.677,-4.2
O=C(/C=C/Nc1ccccc1)c1ccccc1,2.8,-17.1,.,-1.07,.,-3.4
Cc1ccccc1NC(=O)N1CCCC(c2nc(-c3ccc(C(C)C)cc3)no2)C1 (configuration not stated),1.0,91.9,1.08,-0.71,-1.73,-8.5
Cc1nn(-c2ccccc2)c(C)c1/C=N/n1c(-c2ccc(C(C)(C)C)cc2)n[nH]c1=S,-2.9,.,.,-3.86*,0.368,.
COc1ccc(C(c2nnnn2Cc2ccccc2)N2CCN(c3nc4ccccc4s3)CC2)cc1OC (configuration not stated),2.9,.,.,-3.82*,2.41,.
OCCSc1c(F)c(SCCO)c(SCCO)c(F)c1SCCO,-1.4,3.0,0.307,-0.07,-0.465,3.1
COCCNC(=O)c1cc(-c2ccc(Cl)c(Cl)c2)on1,.,1.1,0.592,.,-0.00622,1.6
Cc1cccc(OCc2nc(-c3nonc3N)no2)c1C,.,11.8,-5.15,0.82,-0.826,-2.8
C=CCOC(=O)C1=C(C)NC(C)=C(C(=O)OCC=C)C1c1ccc(O)cc1,.,-1.3,-0.68,-3.46*,1.63,4.8
